Bioassay records (PubChem BioAssay)
Rin1-Abl PPI inh: human Rin1-Abl interaction inhibition | P00519+Q13671 | TR-FRET Rin1/Abl binding, biochemical | inhibition, % at 7.35 µM | 0.4% of 360,000 active; in the data active = inhibition above about 5%, passing the limit was not always enough
Calb FLC: affects C. albicans growth with fluconazole; C. albicans CaCi-2 (fluconazole-resistant clinical isolate) + fluconazole, Alamar Blue growth, 48 h; growth inhibition, % (no concentration beside the values); 0.57% of 300,000 active; AID 1979;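 active = growth inhibition above about 58% in most replicates, limit read from the data, passing the limit was not always enough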;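 note: all wells also contain fluconazole at 8 µg/ml as a sub-toxic cotreatment; 0% = median of DMSO wells and 100% = median of geldanamycin control wells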
Rpn11 inh: Rpn11 (human) deubiquitinase inhibition; human 26S proteasome, Ub4-pepOG fluorescence polarization; 20S core pre-blocked with epoxomicin; inhibition, % at 20 µM; 0.59% of 360,000 active; AID 588493;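 active = inhibition at 20 µM, scaled to each plate's controls, above about 33%, limit read from the data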
IDE cell activ: activators of human insulin-degrading enzyme in cells. P14735. HEK cells, FAbeta-B cleavage, fluorescence polarization; 0% vehicle, 100% cell-free pure enzyme wells. activation, % at 5.96 µM. 0.073% of 340,000 active. AID 493087;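 active = activation above the mean of all tested compounds plus 3 SD, set per screening campaign, cut at about 17% in these data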
TPT1 inhibitor: blocks Candida albicans tRNA 2'-phosphotransferase. inhibition, % at 5 µM. 0.81% of 300,000 active. recombinant caTPT1, FP RNA substrate dephosphorylation;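 active = inhibition above the mean of all tested compounds plus 3 SD, set per screening campaign, cut at about 24% in these data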;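 note: plate controls were DMSO alone for no effect and ferristatin control at 100 nM for full effect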
IDE inh: inhibitors of human insulin-degrading enzyme in cells; P14735; HEK cells, FAbetaB cleavage, fluorescence polarization; inhibition, % at 5.59 µM; 0.41% of 320,000 active; AID 434962;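 active = percent inhibition above the average of all tested compounds plus 3 SD, set per screening campaign, cut at about 16% in these data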;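 note: IDE supplied by intact live HEK cells; FP after avidin binding of uncleaved biotin substrate so inhibition keeps polarization high; 0% = DMSO wells and 100% = 60 µM reference IDE inhibitor Ii1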
TPT1 inh confirm: confirmation of Candida albicans TPT1 inhibitors | 74% of 2,400 active | inhibition, % at 5 µM | shares compounds with TPT1 inhibitor | AID 2149 | recombinant caTPT1, fluorescence polarization, RNase T1 coupled;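 active = inhibition above the primary screen limit, the mean inhibition of all tested compounds plus 3 SD, cut at about 25% in these data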
RNase T1 counter: counter-screen for TPT1 inhibitors: inhibitors of Aspergillus oryzae RNase T1. AID 2153. 83% of 2,400 active. RNase T1 cleavage, fluorescence polarization, 1536-well. shares compounds with TPT1 inhibitor. inhibition, % at 5 µM;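 active = inhibition above the solvent-only control well mean plus 3 SD, limit set per screening run, cut at about 23% in these data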;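 note: plate controls were DMSO wells with enzyme for no effect and wells without RNase T1 for full effect; inhibitors block cleavage so intact labeled substrate keeps polarization high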
* marks the source's active call; other numbers are inactive results; . = no result shown. Most compounds without a hit are left out; they make up all but 2.3% or so of the library.

SMILES | Rin1-Abl PPI inh | Calb FLC | Rpn11 inh | IDE cell activ | TPT1 inhibitor | IDE inh | TPT1 inh confirm | RNase T1 counter
COc1ccc(C(=O)COC(=O)C2COc3ccccc3O2)c(OC)c1 (configuration not stated) | 5 | . | 2 | . | . | . | . | .
CC(C)c1ccc(/C=C2\CC/C(=C\C=N\N(C)C)C2=O)cc1 | -2 | 9 | 30 | 1 | 80* | -7 | 75* | 82*
CCOC1=C2[C@@H](CN(S(=O)(=O)c3ccc(C)cc3)[C@H]2c2ccccc2Cl)[C@H]2C(=O)N(Cc3ccccc3)C(=O)[C@H]2C1 | -2 | . | 9 | . | . | . | . | .
COc1ccc(NC(=O)c2cc(-c3cccnc3)nc3ccc(C)cc23)cc1OC | -4 | . | -5 | 1 | . | . | . | .
CCCC(C(=O)O)N1C(=O)/C(=C/c2cccn2C)SC1=S (configuration not stated) | 0 | . | . | -10 | 107* | 9 | 121* | 127*
O=C1Nc2ccc(Br)cc2C12NNc1ccccc1O2 (configuration not stated) | 3 | 23 | . | 7 | 83* | 3 | 105* | 110*
Cc1ccc(-c2cn3nc(-c4ccccc4)c(-c4ccccc4)nc3n2)cc1 | -2 | 6 | -28 | . | 68* | 4 | 71* | 75*
O=C(COc1ccc2ccccc2c1)Nc1nccs1 | 0 | 29 | -6 | 4 | 28* | 0 | 4 | 10
O=C(CSc1nc2[nH]ncc2c(=O)[nH]1)Nc1ccc(Cl)c(Cl)c1 | 5 | 2 | -2 | 1 | 0 | -2 | . | .
CCOC(=O)c1ccc(NC(=O)CCC(=O)NCc2ccco2)cc1 | -1 | -8 | 1 | 1 | -1 | -1 | . | .
CCc1ccc(OCC(=O)N/N=C/c2cc([N+](=O)[O-])ccc2N2CCCCCC2)cc1 | 2 | -14 | 19 | 4 | 1 | -8 | . | .
Cc1cc(=O)n2nc(N3CCCC3C(=O)Nc3cccc(Cl)c3C)sc2n1 (configuration not stated) | 3 | -8 | 28 | -7 | 30* | 2 | 92* | 103*
Cc1ccc(S(=O)(=O)NN2C(=O)/C(=C/c3cccn3C)SC2=S)cc1 | . | . | . | . | 57* | -12 | 60* | 74*
Cc1ccc(Nc2nc(-c3ccccc3)c(CC(=O)O)s2)cc1 | 0 | 11 | 18 | 3 | 57* | 4 | 22 | 31*
CCc1ccc2c(F)cccc2n1 | -3 | . | 2 | . | . | . | . | .
COC(=O)CN1C(=O)S/C(=C/c2ccc(N3CCCCC3)o2)C1=O | -15 | 8 | . | -142 | 181* | 3 | 191* | 170*
COc1cc(/C=C2/SC(=S)N(Cc3ccccc3)C2=O)cc(Cl)c1O | -3 | -7 | . | -118 | 37* | 86* | 4 | 22*
Nc1c(C(=O)Nc2ccc(S(=O)(=O)N3CCCC3)cc2)sc2nc3ccc(OC(F)(F)F)cc3cc12 | 0 | 20 | . | -3 | 18 | -4 | . | .
CCOC(=O)c1c(NC(=S)Nc2ccc(Cl)cc2)sc2c1CCN(C)C2 | -7 | . | . | -12 | 91* | 13 | 88* | 91*
Cc1cc(N/N=C/c2c[nH]c3ccccc23)c2ccccc2n1 | 2 | 20 | -6 | 3 | -2 | -1 | . | .
COC(=O)c1ccccc1NC(=O)Cn1c(CCC(=O)O)ccc1-c1cccs1 | -1 | 15 | 10 | -4 | 32* | -2 | 21 | 32*
COc1ccc(OCC(=O)N/N=C(\C)c2cc3ccccc3o2)cc1 | 0 | 1 | -2 | 3 | 27* | 0 | 24 | 35*
N#C/C(=C(/O)C(Cl)c1ccccc1)c1nc2ccccc2s1 (configuration not stated) | -58 | 8 | 2 | 2 | 4 | -7 | . | .
COc1ccc(OC)c(NC(=O)C2CCN(c3cc(-c4ccccc4)nc4ncnn34)CC2)c1 | -1 | 4 | -4 | -7 | 1 | 3 | . | .
CCCc1nc2ccc([N+](=O)[O-])cc2[nH]1 | 0 | -3 | -2 | 1 | 29* | 7 | 4 | 7
SMILES | Rin1-Abl PPI inh | Calb FLC | Rpn11 inh | IDE cell activ | TPT1 inhibitor | IDE inh | TPT1 inh confirm | RNase T1 counter
C#CCOCCOCCOCCNc1nc(N2CCN(C(=O)CCCCCCCCCCNC(=O)Cn3cc(C[C@@H](C)O)nn3)CC2)nc(N2CCN(C(=O)CCCCCCCCCCNC(=O)[C@@H]([C@H](C)O)n3cc(C)nn3)CC2)n1 | 5 | . | 1 | 3 | -2 | 4 | . | .
N#C/C(=C\c1coc2ccc(O)cc2c1=O)C(=O)Nc1nc2ccccc2s1 | -2 | 13 | . | -19 | 28* | 16 | 93* | 90*
O=C(Nc1nc2c(F)cccc2s1)C1CC1 | -2 | -16 | -8 | 5 | 2 | 4 | . | .
CC(C)(C)c1cc(C(=O)NCc2cc(F)cc3c2OCOC3)n(Cc2ccccc2)n1 | 1 | 2 | -1 | 0 | -1 | 0 | . | .
Cc1nc(NC(=O)c2ccccc2)sc1Cc1ccc2c(c1)OCO2 | 2 | -21 | -5 | 7 | -2 | 2 | . | .
CCOC(=O)N1CCN(C(=O)C(NC(=O)c2ccc(C(C)(C)C)cc2)C(C)C)CC1 (configuration not stated) | 4 | . | -4 | 0 | . | 2 | . | .
COc1ccc(Br)cc1S(=O)(=O)n1nc(C)cc1C | 4 | -2 | -3 | 4 | 1 | -3 | . | .
CC(=O)c1ccc(-c2ccc(/C=C(/Sc3n[nH]c(C)n3)C(=O)O)o2)cc1 | -6 | 1 | . | -4 | 78* | 5 | 79* | 91*
COc1cc(/C=N/NC(=O)c2sc(N)c(C#N)c2C)ccc1O | -5 | 6 | 0 | 4 | 54* | 8 | 2 | 10
CN(c1ccc(F)cc1)S(=O)(=O)c1ccc(Cl)c(C(=O)NCC(c2ccco2)N2CCCCC2)c1 (configuration not stated) | 2 | . | 4 | 4 | . | . | . | .
COc1ccccc1C(=O)NCCC(=O)N1CC=C(c2ccccc2)CC1 | 4 | 2 | -2 | -7 | -1 | 6 | . | .
CC(C)NC(=O)/C(C#N)=C\c1ccc(N(C)C)o1 | -20 | 21 | . | -24 | 153* | 6 | 177* | 170*
COC(=O)c1sccc1NC(=O)c1ccc(OC)cc1 | -4 | 7 | -5 | 1 | 63* | -3 | 4 | 5
O=C(CCN1C(=O)/C(=C/c2cccs2)SC1=S)Nc1ccccn1 | -2 | -16 | . | -5 | 33* | 7 | 31* | 42*
